D1 ag: Allosteric Agonists of the Human D1 Dopamine Receptor: qHTS. D(1A) dopamine receptor (Homo sapiens), P21728. HEK293 T-REx D1 cells, calcium flux, agonist mode. activation, % at 2 µM. 360,000 tested, 1% active. AID 504660, 2011
Target sequence (P21728 whole entry, looked up): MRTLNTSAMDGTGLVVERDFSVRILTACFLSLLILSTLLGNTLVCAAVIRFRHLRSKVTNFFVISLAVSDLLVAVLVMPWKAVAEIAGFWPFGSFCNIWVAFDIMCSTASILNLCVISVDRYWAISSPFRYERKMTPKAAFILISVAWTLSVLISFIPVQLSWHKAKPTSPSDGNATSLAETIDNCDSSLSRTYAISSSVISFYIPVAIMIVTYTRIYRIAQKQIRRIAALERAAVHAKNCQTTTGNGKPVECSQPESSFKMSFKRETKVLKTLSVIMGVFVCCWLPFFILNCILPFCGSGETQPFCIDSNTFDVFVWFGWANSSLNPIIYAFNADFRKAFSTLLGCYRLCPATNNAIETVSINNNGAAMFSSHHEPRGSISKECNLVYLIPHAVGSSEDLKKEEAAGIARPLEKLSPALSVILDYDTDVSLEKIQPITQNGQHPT
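Agonism was scored from calcium flux recorded over 180 s (1 read/s) after pintool compound addition, following a 10-cycle baseline. Cells were inducible force-coupled HEK293 TREx D1, plated overnight at 30 C and loaded with no-wash calcium dye.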
TRHR agonist: qHTS for Small Molecule Agonists and Allosteric Enhancers of Human TRH Receptor: Primary Screen for Agonists; Thyrotropin-releasing hormone receptor (Homo sapiens), P34981; TRHR cells, calcium flux fluo-8, FDSS agonist mode; 360,000 tested, 0.18% active; activation, % at 2 µM
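Read-out: compound-evoked intracellular calcium rise in TRHR cells, fluo-8 dye, kinetic FDSS fluorescence at 1 s/cycle following a 10-cycle baseline. Cells cultured overnight before dye loading (30 min–1.5 h, RT).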
TRHR enhancer: qHTS for Small Molecule Agonists and Allosteric Enhancers of Human TRH Receptor: Primary Screen for Enhancers; Thyrotropin-releasing hormone receptor (Homo sapiens), P34981; TRHR cells, fluo-8 calcium fluorescence, EC20 TRH enhancement; 360,000 tested, 0.66% active; enhancement, % at 2 µM; in the data active = enhancement above about 30%
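TRHR-expressing cells loaded with fluo-8 calcium dye were read kinetically (ex 480/em 530) during compound addition, then stimulated with an EC20 of TRH (10 nM final). Enhancement of the Gq-mediated intracellular calcium response was scored.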
D1 PAM: Potentiators of Human D1 Dopamine Receptor: qHTS; potentiation, % at 10 µM; 360,000 tested, 0.036% active; HEK293 TREx D1 cells, calcium flux, dopamine EC20 potentiation; in the data active = potentiation above about 30%
D1 antagonist: Antagonist of Human D 1 Dopamine Receptor: qHTS. HEK293 TREx D1 cells, calcium flux, dopamine EC80; active compounds read low. 360,000 tested, 3.2% active. AID 504652, 2011. activity change, negative = inhibition, % at 10 µM. D(1A) dopamine receptor (Homo sapiens), P21728; in the data active = activity change below about -30%
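HEK293 T-REx cells expressing inducible, force-coupled D1 receptor; no-wash Ca dye, 30–90 min RT. Cmpd → 180 s read at 1 Hz → EC80 DA → 180 s read.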
Of the large screens only hits and unclear results are named; the others gave an inactive call; ! = repeats disagree. Rows were chosen to be rich in hits. Some 4.7% of all compounds tested hit in one or more screens of this group. Rule as the data show it, unless noted: active = activation above about 30%; inactive = the rest.

CC(C)Oc1cccc(NC(=O)C2CCN(S(=O)(=O)Cc3ccccc3)CC2)c1	none
CCCCN(CC)C(=O)C1CCC(CNS(=O)(=O)c2cccc3nsnc23)CC1 (stereo unspecified)	D1 antagonist -31!
Cc1cccc(C(=O)N2CCc3cc(CNC(=O)c4ccnn4C)ccc32)c1	D1 antagonist -36
COc1ccc(S(=O)(=O)N(CCc2ccccc2)CC(=O)N2CCOCC2)cc1	D1 antagonist -74
Fc1ccc(-n2cc(-c3ccccc3)c3c(NC4CCCCC4)ncnc32)cc1	none
O=C(NCc1cccs1)C1CCC(CNS(=O)(=O)c2cccc3nsnc23)CC1 (stereo unspecified)	none
CCOc1ccc(/C=N/OCC(=O)NC(c2ccccc2)c2ccccc2)cc1	D1 ag 33
CC(C)(C)NC(=O)NC(=O)CSc1ccc(S(=O)(=O)N2CCCCC2)cn1	D1 antagonist -39
O=C(C[n+]1cc(-c2ccc(Cl)c(Cl)c2)n2c1CCC2)N1c2ccccc2Sc2ccccc21	D1 antagonist -39
COc1ccc(-c2nc(C(=O)O)cs2)cc1OC	D1 antagonist -36.4
Cc1nnc(NC(=O)CSc2nnc(Cc3cccn3C)n2C)s1	D1 antagonist -37
O=C(Cn1cnc2c(cnn2-c2ccc(Cl)cc2)c1=O)N1CCN(c2ccccc2)CC1	D1 antagonist -32
CC(=O)Oc1ccccc1C(=O)Oc1ccccc1C(=O)O	none
Cc1ccc(-c2c(C(=O)N/N=C/c3cccc(Cl)c3)nnn2-c2nonc2N)cc1	none
Cc1ccc(S(=O)(=O)n2ccc(OC(=O)c3cccs3)n2)cc1	D1 ag 30
O=c1c2[nH]c3cccc(Cl)c3c2ncn1CC1CCCO1 (stereo unspecified)	D1 antagonist -30
Cc1cccc(NC(=S)NC2CC3CCC(C2)N3Cc2ccco2)c1 (stereo unspecified)	D1 antagonist -67.1
CCCNC(=O)CSc1ccc(S(=O)(=O)N2CCCC2)cn1	D1 antagonist -34
Cn1c(CN2CCCC2)nc2cc(NS(=O)(=O)c3ccc(Cl)cc3)ccc21	D1 ag 47
Cc1cccc(N2CCN(C(=O)CCN3C(=O)C4C5C=CC(C5)C4C3=O)CC2C)c1 (stereo unspecified)	none
O=C(Nc1ccc(Br)cc1)c1ccco1	D1 antagonist -42
O=C(NCc1cccnc1)c1ccc(COc2ccc(Cl)cc2)cc1	D1 antagonist -32
COc1ccc(C(=O)COC(=O)CN2C(=O)C3C4C=CC(C5CC45)C3C2=O)cc1 (stereo unspecified)	D1 antagonist -32.7
COc1ccc(NS(=O)(=O)c2cccc(C(=O)NC3CCN(Cc4ccccc4)CC3)c2)cc1	D1 antagonist -33
CCCSc1nsc(NC(=O)Nc2ccc(F)cc2F)n1	D1 ag 33.2, D1 antagonist -59.5
Cc1ccc(NC(=O)CCCn2c(=O)c3cccn3c3ccccc32)c(Cl)c1	none
CCCCCCc1cc2cc(S(=O)(=O)c3ccc(F)c(Cl)c3)c(=O)oc2cc1O	D1 ag 51
O=[N+]([O-])c1ccc(N2N=C(c3ccccc3)CC2c2ccccc2O)cc1 (stereo unspecified)	D1 ag 63
Cc1nc2nc(SCC(=O)NC3CCC(C)CC3)nn2c(C)c1Cc1ccccc1 (stereo unspecified)	none
CCN(Cc1ccccc1)C(=O)C1CCC(CNS(=O)(=O)c2ccc3c(c2)CCCC(=O)N3)CC1 (stereo unspecified)	none
O=C(/C=C/c1ccccc1)N1c2ccccc2Sc2ccc(C(F)(F)F)cc21	none
O=C(N/N=C/c1ccc(OC(=O)c2ccccc2Cl)cc1)c1ccccn1	TRHR enhancer 31
CCOc1ccc(C2N(c3ccc(OC)cc3)C(=O)C3CCCN32)cc1OC (stereo unspecified)	none (no result: D1 PAM)
Cc1ccc(NC(=O)c2ccc3c(=O)n4c(nc3c2)CCCCC4)cc1F	none (no result: D1 PAM)
CCCCc1ccc(Nc2ncnc3c2cnn3-c2ccc(C)cc2)cc1	none
COc1ccc(S(=O)(=O)N(CC(=O)Nc2cccnc2)c2ccc(Cl)cc2)cc1	none
O=C1CN2C(=N1)N(Cc1ccccc1)c1ccccc12	D1 antagonist -87
CCn1cc([N+](=O)[O-])c(C(=O)N2N=C(c3ccc(OC)cc3OC)CC2c2ccccc2O)n1 (stereo unspecified)	D1 antagonist -31
Cc1cc(Cl)ccc1NC(=O)COC(=O)CCNS(=O)(=O)c1ccccc1	none
Cc1ccccc1CS(=O)(=O)c1ncc(Cl)c(C(=O)Nc2nnc(C(C)C)s2)n1	none
COc1ccccc1CN(C)C(=O)c1ccc(COc2ccccc2)cc1	none
CCc1ccc(OCC(=O)Nc2ccc(S(=O)(=O)N3CCOCC3)cc2)cc1	D1 ag 44.2
CCN(CC)CCn1c(SCC(=O)Nc2ccc3c(c2)CCC3)nc2ccccc2c1=O	D1 antagonist -32
COc1cc2nc(NCCc3ccccc3)n3nc(-c4cccnc4)nc3c2cc1OC	none
CCCCN1CCc2c([nH]c3ccccc23)C1=O	none
CCn1cc(C(=O)N2CCN(c3ccccc3F)CC2)c(=O)c2cc(S(=O)(=O)N(C)C3CCCCC3)ccc21	none
COC(=O)c1sccc1S(=O)(=O)N(CC(=O)Nc1c(C)cccc1C)c1ccc(C)c(C)c1	none
COc1ccc(S(=O)(=O)N(CCc2ccccc2)CC(=O)Nc2cccc(OC)c2)cc1	D1 ag 31, D1 antagonist -31
COc1cc(CNc2ccc(O)cc2)cc(Br)c1OCc1ccccc1F	none
CCOC(=O)c1cnc2c(-c3ccccc3)cnn2c1N	none
Cc1nn(C)c(NC(=O)c2ccc([N+](=O)[O-])cc2)c1Cl	none
Cc1cc(C)cc(N2CCn3c2nc2c3c(=O)n(Cc3ccc(Cl)cc3)c(=O)n2C)c1	none
Cc1occc1C(=O)Nc1cccc(C(=O)NCc2ccccc2)c1	D1 antagonist -40
COc1ccccc1CNC(=O)COC(=O)c1c[nH]c2ccccc12	D1 ag 45, D1 antagonist -41
O=C(N/N=C/c1cc(Br)cs1)C(O)c1ccccc1 (stereo unspecified)	none
COc1cc2c(cc1OC)C1O[C@](c3ccsc3)(C2)Oc2cc(-c3ccccc3)oc(=O)c21	none
CC(C)(C)OC(=O)N1CCC(c2c(C(=O)N3CCN(c4ccccc4)CC3)cnn2-c2ccccc2)CC1	none
COc1cc(NC(=O)Nc2ccccc2OC)c(OC)cc1NC(=O)CN1CCCCC1	D1 antagonist -32
Cn1c(Cc2nc(-c3cnccn3)no2)nnc1SCC(=O)Nc1ccccc1	D1 antagonist -87.5
Cc1cc(C)cc(NC(=S)NC2CC3CCCC(C2)N3CC(C)C)c1 (stereo unspecified)	none
O=C(NCc1ccc(Cl)cc1)c1ccc(OCC2CCCO2)cc1 (stereo unspecified)	none
